Screening data deposited in PubChem BioAssay by several laboratories.
FXN GAA850 act = activators of GAA850 frataxin (FXN) promoter; HEK293 lucGAA850 FXN promoter luciferase reporter, 24 h; percent of 10 µM SAHA response; activation, % at 6 µM; hit rate 0.56% among 360,000; AID 540364;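 active = activation above the average of all compounds screened plus 3 SD, cutoff fixed separately per campaign, cut at about 7.5% in these data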;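 also: 0% = DMSO wells and 100% = 10 µM SAHA wells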
EWS-Fli inh = EWS/Fli transcriptional activity inhibition; A673 NR0B1-luciferase reporter, viability-normalised; inhibition, % at 12.6 µM; hit rate 0.67% among 350,000; AID 651661;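 active = mean inhibition of at least 50% after viability correction, with every replicate also passing that limit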;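 also: firefly luciferase signal divided by Alamar Blue viability fluorescence both relative to DMSO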
F508del corr = CFTR F508del correction in bronchial cells; CFBE cells, YFP halide quenching; stimulated with forskolin plus potentiator P3; % fluorescence drop versus neutral controls; activity (quench increase), % at 7.58 µM; hit rate 0.36% among 350,000;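 active = mean added fluorescence quench of at least 8% versus neutral control, with both replicates also reaching 8%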;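 also: cells transiently co-express mutant CFTR-F508del with the halide-sensitive YFP; corrector assay measuring rescue of mutant channel to the surface after 24 h compound exposure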
Env fusion inh = blocks HIV Env-driven cell-cell fusion. HeLa-JRFL Env/CEM21 cell fusion, luciferase. inhibition, % at 12.3 µM. hit rate 1.1% among 360,000;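 active = mean replicate inhibition score of at least 50 and every replicate individually at or above 50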;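 also: 0% = plate neutral controls and 100% = maraviroc near 300 nM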
PAX8 inh HTS = lowers PAX8-driven luciferase in RMG-I cells; RMG-I TPO-luciferase reporter, SteadyGlo, 24 h; inhibition, % at 12.6 µM; hit rate 1.2% among 360,000; AID 652154;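 active = mean replicate inhibition at least 60% with every replicate also reaching 60%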;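 also: luciferase light reporting Pax8 driven TPO promoter activity; plate controls were median of neutral control wells for no effect and mitoxantrone controls for full effect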
An asterisk follows results filed as active; [ ] = dose if it differs, or a comment. Shown are actives, neighbours in structure and some others; about 2.5% of the full set was active somewhere.

`CCCNC1=C(N(C(C)=O)c2cccc(F)c2)C(=O)c2ccccc2C1=O` gave FXN GAA850 act -0.4, EWS-Fli inh 6.8, Env fusion inh 78.1* and PAX8 inh HTS 108.8*.
Screening CCCCN1C(=O)CC(C(=O)OCC)=C1C returned FXN GAA850 act 3.6, EWS-Fli inh 4.9, F508del corr 11.0*, Env fusion inh 0.6 and PAX8 inh HTS -10.1.
CCC(=O)N1C[C@H](C)[C@H](OC)CN(C)C(=O)c2ccc(NC(=O)COC)cc2OC[C@H]1C was read as F508del corr -1.5.
`CC(C)C(=O)N1CCN(c2ccc(NC(=O)c3ccc([N+](=O)[O-])o3)cc2)CC1` gave FXN GAA850 act 3.0, EWS-Fli inh 34.6, F508del corr 1.3, Env fusion inh -387.0 and PAX8 inh HTS 97.2*.
`COc1ccc(S(=O)(=O)N(C)C[C@@H]2Oc3ccc(NS(C)(=O)=O)cc3CC(=O)N([C@@H](C)CO)C[C@@H]2C)cc1` gave EWS-Fli inh 9.6, F508del corr -2.1, Env fusion inh -4.4[16.7 µM] and PAX8 inh HTS 14.6.
Screening CCNC(=O)C[C@@H]1CC[C@H]2[C@H](COc3ccc(NC(=O)C4CCOCC4)cc3C(=O)N2C)O1 returned EWS-Fli inh -7.7, F508del corr -0.7, Env fusion inh -19.5[16.7 µM] and PAX8 inh HTS -6.5.
For O=C1NC(Cc2ccc(O)cc2)c2nc3cc(F)c(F)cc3c(=O)n2-c2cc3ccccc3cc21 (stereo not drawn) the results were FXN GAA850 act -5.1, EWS-Fli inh 20.6, F508del corr 2.9, Env fusion inh 10.3 and PAX8 inh HTS 41.9.
For COc1ccc(S(=O)(=O)NCc2ccccn2)cc1NC(=O)c1ccccc1C the results were FXN GAA850 act -0.7, EWS-Fli inh 60.4*, F508del corr 3.7, Env fusion inh 15.6 and PAX8 inh HTS 14.6.
`C[C@H]1CN([C@@H](C)CO)C(=O)c2c(c3ccccc3n2C)-c2ccccc2CO[C@@H]1CN(C)Cc1ccc(Oc2ccccc2)cc1` gave EWS-Fli inh 2.8, F508del corr -2.3 and PAX8 inh HTS 56.2.
Screening CCCN(CCC)C(=O)CSc1nc2ccccc2c(=O)n1C1CCCC1 returned FXN GAA850 act -0.3 and Env fusion inh 65.2*.
`C[C@H](CO)N1C[C@H](C)[C@H](CN(C)C(=O)Nc2ccc(-c3cccs3)cc2)OCc2cnnn2CCCC1=O` gave FXN GAA850 act 2.1, EWS-Fli inh -12.7, F508del corr 2.9, Env fusion inh 27.6 and PAX8 inh HTS 72.1*.
CCOC(=O)C1=C(COC(=O)/C=C/c2ccccc2F)NC(=O)NC1C (stereo not drawn) was read as FXN GAA850 act 1.2, EWS-Fli inh 1.7, F508del corr -0.5 and Env fusion inh -6.6.
`COc1cc(/C=C2\CC/C(=C\c3cc(OC)c(O)c(OC)c3)C2=O)cc(OC)c1O` gave FXN GAA850 act -4.2, EWS-Fli inh 28.1, Env fusion inh 76.7* and PAX8 inh HTS 87.7*.
Screening CC=Cc1ccc2n(c1=O)C[C@H]1[C@H](CO)[C@@H](C(=O)NCCC)N(Cc3cccnc3)[C@@H]21 (mixture of isomers) returned EWS-Fli inh 6.8.
For COc1cc(NC(=O)COC(=O)c2n[nH]c3ccccc23)c(C)cc1[N+](=O)[O-] the results were FXN GAA850 act -1.7, EWS-Fli inh -3.2, F508del corr 19.6*, Env fusion inh -2.9 and PAX8 inh HTS -4.8.
Cc1cnc(NC(=O)c2ccc(OCC3CCCO3)cc2)s1 (stereo not drawn) was read as FXN GAA850 act -1.3, EWS-Fli inh 63.5*, F508del corr 1.8, Env fusion inh -1.9 and PAX8 inh HTS 24.2.
Screening O=C1CN(Cc2ccccc2)C[C@@H]2[C@H](c3ccc(-c4ccccc4)cc3)[C@H](CO)N12 returned EWS-Fli inh 13.9, F508del corr -1.6 and PAX8 inh HTS 6.4.
`COc1ccc(NC(=O)Nc2ccc3c(c2)C(=O)N([C@@H](C)CO)C[C@@H](C)[C@@H](CN(C)Cc2ccc(Cl)c(Cl)c2)OCCCC[C@@H](C)O3)cc1` gave EWS-Fli inh -1.9, F508del corr 1.4, Env fusion inh 19.8[16.7 µM] and PAX8 inh HTS 75.1*.
For C[C@@H]1CN([C@@H](C)CO)C(=O)c2cc(C#Cc3cccnc3)cnc2O[C@@H]1CN(C)Cc1ccccc1 the results were EWS-Fli inh -4.8, F508del corr -1.5 and Env fusion inh -4.0[16.7 µM].
For C[C@H](O)C#Cc1ccc([C@H]2[C@@H](CO)N3CCCCN(C(=O)c4ccc5c(c4)OCO5)C[C@H]23)cc1 the results were EWS-Fli inh 0.9, F508del corr -3.1 and PAX8 inh HTS -21.4.
`CCOc1ccc(C2=Nn3c(nnc3-c3ccccc3OC)SC2)cc1` gave FXN GAA850 act 4.5, Env fusion inh inconclusive and PAX8 inh HTS 95.4*.
`O=C1[C@H]2[C@@H](C3CC3)N3C(=O)CN(CC4CC4)C(=O)[C@@]3(Cc3ccccc3)[C@H]2C(=O)N1c1ccccc1` gave FXN GAA850 act 7.1, EWS-Fli inh -4.6, F508del corr 2.1, Env fusion inh 70.0* and PAX8 inh HTS -9.6.
Screening COc1ccc(C(=O)Nc2nc3ccccc3[nH]2)cc1 returned FXN GAA850 act -7.1, EWS-Fli inh 75.9*, F508del corr -0.1, Env fusion inh -29.3 and PAX8 inh HTS inconclusive.
For Cc1cc(N2CCC(C)CC2)c(F)cc1[N+](=O)[O-] the results were FXN GAA850 act 2.5 and Env fusion inh 14.4.
Screening CCN1CCN(Cc2ccc(NC(=O)c3ccc(C)c(NC(=O)c4nccn4C)c3)cc2C(F)(F)F)CC1 returned FXN GAA850 act -2.3, EWS-Fli inh 4.8, F508del corr -2.1, Env fusion inh 6.7 and PAX8 inh HTS 6.5.
O=C(C[C@H]1C[C@H]2c3cc(NC(=O)C4CCOCC4)ccc3O[C@H]2[C@H](CO)O1)NCc1ccccc1F was read as EWS-Fli inh 3.7, F508del corr -2.8, Env fusion inh 12.5[16.7 µM] and PAX8 inh HTS -2.0.
Screening Cc1cc(C(=O)Nc2cccc3c2O[C@H](CN(C)C(=O)Nc2ccc(C(F)(F)F)cc2)[C@@H](C)CN([C@H](C)CO)C3=O)n(C)n1 returned EWS-Fli inh -2.7, F508del corr -1.2, Env fusion inh -7.0[16.7 µM] and PAX8 inh HTS -2.9.
`COCc1nnc(NC(=O)CCS(=O)(=O)c2ccccc2)s1` gave FXN GAA850 act -0.4, EWS-Fli inh -9.1, F508del corr 0.3, Env fusion inh 7.3 and PAX8 inh HTS 66.5*.
Screening C[C@H]1CCCCO[C@H](CN(C)C(=O)Nc2ccc(C(F)(F)F)cc2)[C@@H](C)CN([C@@H](C)CO)C(=O)c2cc(NS(=O)(=O)c3cccs3)ccc2O1 returned EWS-Fli inh 19.9, F508del corr -3.9, Env fusion inh 31.5[16.7 µM] and PAX8 inh HTS 78.6*.
